# Experimental data reported in PubChem BioAssay AID463173 (ICCB-Longwood Screening Facility, Harvard Medical School, 2010).
# Screen size: about 52,000 compounds; about 4,300 (8.3%) were called active. Cut-off read from the data, not from the text of the source: active = survival mostly below about 52% (no sharp cut-off); inactive = mostly above about 56%. What follows is part of a selection rich in actives, with near analogues and random picks from the rest.
# Tested on: DeltatarO mutant
# Assay: growth inhibition of S. aureus wild type versus tarO mutant, primary screen, teichoic acid synthesis inhibitors, RN4220, OD600 (AID 463173)
# Settings: OD600, 18 h, stronger effect = lower value, screened at 18.75 µg/mL (by protocol)
row,SMILES,survival
1,O=C(Cn1ncc2c3ccccc3n(Cc3cccc(Cl)c3)c2c1=O)NCCC1=CCCCC1,90% (inactive)
2,Cc1cc(NS(=O)(=O)c2ccc3nc(-c4ccccc4)[nH]c3c2)ccc1Br,-2% (active)
3,N#CC1=C(N)OC2=C(C(=O)CCC2)C12C(=O)Nc1ccc(F)cc12 (centres undefined),93% (inactive)
4,CCOc1ccc(C(=O)Nc2ccc3oc(-c4ccncc4)nc3c2)cc1,74% (inactive)
5,Cc1cccc(N2CCN(c3ncnc4c3nc3n4CCCCC3)CC2C)c1 (centres undefined),101% (inactive)
6,COc1ccc(NC(=O)C(Cc2ccccc2)n2cccc2)cc1OC (centres undefined),79% (inactive)
7,Cc1ccccc1-c1nc(CNC(=O)Nc2ccccc2)c(C)o1,89% (inactive)
8,CCCCn1c(CCCNC(=O)c2cccc(C)c2)nc2ccccc21,55% (inactive)
9,Cc1ccccc1CNC(=O)Cn1c(=O)c2cccn2c2cccnc21,76% (inactive)
10,Cc1ccc(NC(=O)c2cc(S(=O)(=O)NC3CCCCC3)ccc2F)cc1Cl,-5% (active)
11,O=C(Nc1ccccc1Cl)[C@H](CSCc1ccccc1)N1Cc2ccccc2C1=O,58% (inactive)
12,CCc1ccc(NC(=O)Cn2c(=O)n(Cc3ccc(C)cc3)c(=O)c3cccnc32)cc1,88% (inactive)
13,COc1ccc(NC(=O)CSc2nc(-c3ccco3)cc(C(F)(F)F)n2)cc1Cl,38% (active)
14,CC1(C(=O)NC2CCCCC2)Cc2ccccc2C(=O)N1Cc1ccccc1Cl (centres undefined),43% (active)
15,CCNC(=O)CC1C(=O)N(c2ccc(F)cc2)C(=O)N1CCOC (centres undefined),84% (inactive)
16,C=C(C)CSc1nc2sc3c(c2c(=O)n1CCCC)CCCC3,-3% (active)
17,Cc1cccc(Cn2c(-c3cccs3)nc3ccccc32)c1,2% (active)
18,Cc1ccccc1N1CC(c2nc3ccccc3n2CCC2CCCCC2)CC1=O (centres undefined),16% (active)
19,CC1CCC(NC(=O)c2ccc3c(c2)N(Cc2ccccc2)C(=O)c2ccccc2S3(=O)=O)CC1 (centres undefined),115% (inactive)
20,COc1cccc(-c2nc(S(=O)(=O)c3ccccc3)c(N3CCC(C)CC3)o2)c1,50% (inactive)

row,SMILES,survival
1,CCOC(=O)C1CCC(CN(Cc2ccc(OC)cc2)S(=O)(=O)c2ccc(F)c(C(=O)Nc3cc(Cl)ccc3OC)c2)CC1 (centres undefined),83% (inactive)
2,Cn1cc(C(=O)NCCc2ccccc2)c(=O)c2cc(S(=O)(=O)N3CCCCCC3)ccc21,68% (inactive)
3,COc1ccc(-c2noc(-c3nnn(-c4cc(C)ccc4C)c3N)n2)cc1,81% (inactive)
4,COc1ccc(NC(=O)NCC2CCN(Cc3ccccc3F)CC2)c(OC)c1,96% (inactive)
5,COc1ccc(-c2noc(-c3ccc(NCCc4ccccc4)c([N+](=O)[O-])c3)n2)cc1OC,57% (inactive)
6,CCN1C(=O)C2C(c3ccc(F)cc3)NC(CCSC)(C(=O)OC)C2C1=O (centres undefined),54% (inactive)
7,Cc1ccc(-c2cc(C(=O)O)n(Cc3ccccc3)n2)cc1,67% (inactive)
8,O=C(NC1CC(=O)N(c2cccc(F)c2)C1)c1ccc(S(=O)(=O)N2CCOCC2)cc1 (centres undefined),76% (inactive)
9,Cc1onc2c1C(=O)CC(C)(C)C2,73% (inactive)
10,Nc1nnc2c(n1)[nH]c1ccccc12,81% (inactive)
11,Cc1c(C)c2cc3c(c(C)c2oc1=O)OCN(CCc1ccc(F)cc1)C3,41% (active)
12,O=C(Nc1nnc(S(=O)(=O)N2CCCCCC2)s1)c1ccccc1Br,43% (active)
13,Brc1ccc(-c2cc3c(N4CCN(c5ccccc5)CC4)nccn3n2)cc1,194% (inactive)
14,COc1cccc(Nc2cc(C)nc3ccccc23)c1,109% (inactive)
15,COc1ccc(Cn2c(C(=O)O)c(CNCCc3ccccc3Cl)c3ccc(C)cc32)cc1,80% (inactive)
16,CCOc1ccccc1N1CCN(S(=O)(=O)c2ccc(C3CCCCC3)cc2)CC1,50% (inactive)
17,Cc1[nH]n(-c2ccccc2)c(=O)c1C(c1cc(Cl)ccc1O)c1c(C)[nH]n(-c2ccccc2)c1=O,49% (inactive)
18,CCOc1cc(C#N)c(NC(=O)c2ccc(OC)c(S(=O)(=O)N3CCCC3)c2)cc1OCC,52% (inactive)
19,Cc1cc(C)cc(-n2ccnc2SCC(=O)Nc2nc3ccccc3s2)c1,71% (inactive)
20,O=C(NCCC1=CCCCC1)C1CCN(C(=O)N2CCOc3ccc(Cl)cc32)CC1,47% (active)

row,SMILES,survival
1,CC1=C(C(=O)Nc2ccccc2)C(c2ccncc2)n2nc(SCc3ccccc3Cl)nc2N1 (centres undefined),74% (inactive)
2,Oc1c(C(c2ccccc2F)N2CCN(c3ccccc3F)CC2)sc2nc(-c3ccco3)nn12 (centres undefined),87% (inactive)
3,O=C(NC1CC(=O)N(c2ccc(Cl)cc2)C1)c1ccc2c(c1)OCO2 (centres undefined),78% (inactive)
4,CCOC(=O)c1c(NC(=O)c2cc(C(C)C)on2)sc(C)c1C,49% (inactive)
5,CC1=C(C)NC(=S)SC1,101% (inactive)
6,CCOC(=O)c1c(NC(=O)c2cc(-c3ccc(Cl)cc3)on2)sc2c1CCCC2,68% (inactive)
7,O=C(c1ccccc1)N1CCC(O)(c2cccnc2)CC1,70% (inactive)
8,O=C(Nc1ccc(F)cc1F)N1CCN(c2ccc(Cl)c(Cl)c2)CC1,48% (active)
9,CNC(=S)N1CCN(C(=O)/C(=C/c2ccc(F)cc2)NC(C)=O)CC1,95% (inactive)
10,COc1ccc(CC(NC(C)=O)C(=O)N2CCN(C(=O)Nc3ccc(C#N)cc3)CC2)cc1 (centres undefined),99% (inactive)
11,COc1ccc(-c2cn3c(n2)sc2cc(C(=O)NC4CCCCC4)ccc23)cc1,79% (inactive)
12,COc1ccc(N(C(=O)c2ccc(C(C)(C)C)cc2)S(=O)(=O)c2ccc(Cl)cc2)cc1,81% (inactive)
13,Cc1ccc(N(CCO)S(=O)(=O)c2ccc(NC3=NS(=O)(=O)c4ccccc43)cc2)cc1,96% (inactive)
14,CCc1ccccc1NC(=O)c1ccc2c(c1)N(Cc1cc(C)ccc1C)C(=O)c1ccccc1S2(=O)=O,84% (inactive)
15,Cc1ccc(C)c(NC(=O)c2cc(S(=O)(=O)NCc3ccccc3)ccc2F)c1,71% (inactive)
16,Cc1ccc(Cn2c(C(C)NC(=O)c3ccccc3)nc3ccccc32)cc1 (centres undefined),90% (inactive)
17,Cc1ccc2oc(C(=O)Nc3c(C(=O)Nc4cccc(Cl)c4)oc4ccccc34)cc(=O)c2c1,67% (inactive)
18,CCOc1ccccc1CNC(=O)CCC(=O)N1CCSc2ccccc21,107% (inactive)
19,Cc1cccc(CNC(=O)c2ccc3nc(Cc4ccccc4)oc3c2)c1,124% (inactive)
